LYPLA1 inh – LYPLA1 inhibitors, primary screen, counter-screen for PME1 inhibitor project, biochemical, fluorescence polarization, FP-Rh probe ABPP. inhibition, % at 5.9 µM. recombinant LYPLA1. 320,000 compounds, 0.16% hits;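 active = inhibition above the mean of all tested compounds plus 3 SD, set per campaign, cut at about 14% in these data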;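 also: inhibitors block serine hydrolase probe labeling of LYPLA1 so polarization falls; 0% = enzyme with DMSO and 100% = wells lacking LYPLA1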
Fam108B inh – mouse Fam108B serine hydrolase inhibitors, primary screen, counter-screen for RBBP9 inhibitor project, biochemical, fluorescence polarization; recombinant Fam108B, FP-Rh probe fluorescence polarization; inhibition, % at 9.51 µM; 300,000 compounds, 0.33% hits; AID 1947, 2009;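 active = inhibition above the screen mean inhibition plus 3 SD, computed separately per campaign, cut at about 18% in these data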;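 also: inhibitors lower polarization as less probe binds the enzyme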
PAD4 FP inh – human PAD4 inhibitors, primary screen, biochemical, fluorescence polarization, 1536-well format. AID 485272, 2010. recombinant PAD4, RCA probe fluorescence polarization. Protein-arginine deiminase type-4 (Homo sapiens), Q9UM07. inhibition, % at 6.36 µM. 330,000 compounds, 0.41% hits;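 active = percent inhibition above a cutoff equal to the mean of all tested compounds plus 3 SD, cut at about 15% in these data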;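 also: 0% = PAD4 with RCA probe and DMSO and 100% = probe without PAD4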
LYPLA2 counter – LYPLA2 inhibitors, primary screen, counter-screen for PME1 inhibitor project, biochemical, fluorescence polarization, FP-Rh probe ABPP; inhibition, % at 5.9 µM; recombinant LYPLA2; 320,000 compounds, 0.38% hits; Acyl-protein thioesterase 2 (Homo sapiens), O95372; AID 2177, 2009;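 active = inhibition above the screen-wide mean plus 3 SD, limit set per campaign, cut at about 26% in these data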;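 also: 0% = LYPLA2 with DMSO and 100% = wells lacking LYPLA2 enzyme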
Target sequence (O95372 whole entry, looked up): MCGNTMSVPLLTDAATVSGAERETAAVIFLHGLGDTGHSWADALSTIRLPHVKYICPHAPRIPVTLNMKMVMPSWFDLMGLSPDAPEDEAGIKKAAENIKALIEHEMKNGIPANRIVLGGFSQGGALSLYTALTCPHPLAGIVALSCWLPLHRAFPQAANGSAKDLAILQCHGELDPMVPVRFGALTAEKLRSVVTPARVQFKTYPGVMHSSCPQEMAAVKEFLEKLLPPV
PME-1 inh – PME-1 inhibitors via competitive probe labeling, primary screen, biochemical, fluorescence polarization, FP-Rh probe, HTS. Protein phosphatase methylesterase 1 (Homo sapiens), Q9Y570. recombinant PME-1. inhibition, % at 5.9 µM. 320,000 compounds, 0.53% hits. AID 2130, 2009;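 active = inhibition above the campaign mean of all compounds plus 3 SD, cut at about 26% in these data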;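 also: competitive labeling of PME-1 active site by serine hydrolase directed probe; 0% = PME-1 with DMSO and 100% = wells lacking PME-1 enzyme; inhibitors block probe labeling so polarization falls and inhibition rises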
GSTO1 counter – inhibitors of recombinant GSTO1, primary screen, counter-screen for RBBP9 inhibitor project, biochemical, fluorescence polarization; Glutathione S-transferase omega-1 (Homo sapiens), P78417; activity-based probe fluorescence polarization; inhibition, % at 5.96 µM; 300,000 compounds, 1.1% hits; AID 1974, 2009;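 active = inhibition above the campaign mean inhibition plus 3 SD, cut at about 35% in these data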;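 also: 0% = GSTO1-1 with DMSO and 100% = wells lacking GSTO1-1 enzyme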
Target sequence (P78417 whole entry, looked up): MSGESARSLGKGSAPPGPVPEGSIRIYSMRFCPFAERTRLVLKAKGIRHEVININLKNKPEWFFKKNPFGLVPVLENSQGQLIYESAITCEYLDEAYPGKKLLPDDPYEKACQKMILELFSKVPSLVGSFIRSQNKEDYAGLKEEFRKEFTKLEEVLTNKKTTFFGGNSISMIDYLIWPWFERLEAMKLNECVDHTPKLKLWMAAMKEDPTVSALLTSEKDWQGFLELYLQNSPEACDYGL
Numbers without * were called inactive; / = not tested or not shown. Compounds with a hit are over-represented: about 1.8% of the library has one in this group of screens.

SMILES	LYPLA1 inh	Fam108B inh	PAD4 FP inh	LYPLA2 counter	PME-1 inh	GSTO1 counter
CN(C)c1ccc2nc3ccc(=[N+](C)C)cc-3sc2c1	-1.0	-2.6	-2.7	-4.8	4.3	36.1*
OCCNc1c2ccccc2nc2c(F)c(F)c(F)c(F)c12	1.3	5.1	4.2	1.9	9.1	-54.1
CCOc1ccc(/C=C2\CCCc3c2nc2ccccc2c3C(=O)O)cc1OC	7.5	10.5	26.8*	5.6	3.9	4.7
Oc1ccc(/C=N/N2CCOCC2)c(O)c1O	0.3	5.6	14.3	-3.2	3.7	37.8*
CC1=C(C)/C(=N\OS(=O)(=O)c2ccccc2)C=CC1=O	-0.2	0.6	1.9	-0.4	-0.4	34.9*
O=S(=O)(/C=C/c1cccc(Br)c1)N1CCOCC1	1.8	-4.0	1.6	-2.3	1.8	5.9
Cc1[nH]c2ccccc2c1/C=C/c1nc2ccccc2c(=O)n1CCO	-1.7	12.4	6.8	1.0	70.2*	-8.0
COc1ccc(CCn2c(C)cc(C(=O)COC(=O)c3cnc(C)cn3)c2C)cc1	1.1	1.2	-4.4	14.6	7.7	25.9
COc1ccc(C2Nc3cccc4cccc(c34)N2)cc1	-3.4	4.4	-3.5	-0.8	14.4	35.4*
C/C(=N\Nc1nc2ccccc2s1)c1cccs1	0.5	-1.3	3.9	7.8	31.7*	-4.7
O=C(c1ccc2oc(CCCc3ccccc3)nc2c1)N1CCCC(CCCO)C1 (stereo not drawn)	6.5	0.9	-2.2	17.4	42.0*	-0.9
Cc1ccc(-n2nnnc2-c2ccccc2Br)cc1	0.1	3.4	1.5	0.3	8.1	-5.7
COc1ccc([C@H]2CC(=O)C=C(c3ccc4c(c3)OCCO4)C2)cc1	2.8	/	-10.7	13.4	-0.8	/
O=C(CCO)c1ccc(O)cc1	-3.3	-0.9	9.5	5.2	5.0	36.6*
COc1cccc(C(=O)NCc2ccco2)c1OC	2.0	-0.4	-2.0	0.9	-5.9	12.9
Cc1cccc(Cc2c(C)nc3c(C(=O)N4CCN(Cc5ccc6c(c5)OCO6)CC4)cnn3c2C)c1	1.8	6.1	-0.1	5.3	1.5	35.2*
CC(OC(=O)c1ccc2ncsc2c1)C(=O)Nc1cccc(Cl)c1 (stereo not drawn)	-4.3	/	-0.1	-1.2	-3.6	/
CCc1cccc(NC(=S)N(CCCN2CCOCC2)C(C)c2cc3cccc(OC)c3o2)c1 (stereo not drawn)	-1.8	-5.0	-3.6	-1.7	0.5	2.8
CC(C)c1nc2oc3c(N(C)CCO)ncnc3c2c2c1CCC2	-2.2	0.5	5.0	-2.4	1.3	-2.8
O=C(O)CC1S/C(=N/N=C/c2ccc(-c3ccc(Cl)c([N+](=O)[O-])c3)o2)NC1=O (stereo not drawn)	3.9	11.3	5.5	5.5	2.3	36.6*
Cc1cccc(N2C(=O)c3cccc4cccc(c34)C2=O)c1	1.0	2.3	-1.8	7.9	6.1	0.6
CCN1CCN(c2ccc(S(=O)(=O)N3CCCCC3)cc2NC(=O)CC(NC(C)=O)c2ccccc2)CC1 (stereo not drawn)	-4.9	2.2	-4.7	-4.7	3.7	6.1
Cc1ccc(N2C(=O)CS/C2=C(\C(Cl)=C(Cl)Cl)[N+](=O)[O-])cc1	-2.2	6.0	-20.2	-4.3	6.7	53.6*
CN(C)c1ccc(N=Nc2ccc(S(N)(=O)=O)cc2)cc1	-0.7	-0.1	1.3	4.2	3.2	-4.2
Cc1cc(=O)oc2cc(OCC(=O)N3CC(C)OC(C)C3)ccc12 (stereo not drawn)	1.4	4.5	-4.7	1.6	-3.3	-1.3
SMILES	LYPLA1 inh	Fam108B inh	PAD4 FP inh	LYPLA2 counter	PME-1 inh	GSTO1 counter
COc1ccc(N(C)C(=O)c2sc(Cl)nc2C)cc1	-2.6	2.8	-3.0	1.5	-1.2	6.5
NC(=O)c1c(NC(=O)c2ccco2)sc2c1CCC2	1.2	-5.0	-1.4	2.6	-2.5	0.7
COc1ccc(CNC(=O)c2ccncc2)cc1	0.6	-5.3	-4.4	3.8	0.9	-2.2
O=C(O)c1ccccc1-c1ccccc1C(=O)Nc1ccc(-c2nc3cc(Cl)ccc3o2)cc1	-14.1	-19.3	-7.0	-21.6	31.1*	-137.1
Cc1c(Cl)cccc1Nc1nc(N)nc(CSc2nc3ccccc3s2)n1	0.5	-10.3	-3.6	-12.8	33.2*	0.5
CNc1ccc(Br)cc(C(=O)/C=C/c2ccc(OC)cc2OC)c1=O	0.6	12.3	-5.6	6.1	0.7	36.1*
Cc1ccc(S(=O)(=O)NCC(=O)OCC(=O)NCc2ccco2)cc1	/	/	-5.2	/	/	/
COc1ccc(N2C(=O)[C@@H]3[C@H](C2=O)[C@H]2c4ccccc4C=CN2[C@@H]3C(=O)Nc2ccccc2)cc1	1.1	24.6*	-2.8	6.8	13.3	22.4
Nc1c(C(=O)N/N=C/c2cccnc2)oc2nc(-c3ccco3)cc(-c3ccco3)c12	-2.3	-0.2	-3.0	-9.2	7.3	9.2
Cc1ccc(N2C(=O)CSCC2=O)cc1	0.3	-2.9	-1.2	-5.6	0.6	2.6
CC(C)Oc1ccc(S(=O)(=O)N2CCCCC2)cc1NC(=O)CN1C(=O)NC(C)(c2ccccc2)C1=O (stereo not drawn)	1.2	0.6	0.4	4.6	39.2*	0.6
Cc1ccc(C(=O)NC(=S)NNC(=O)CC#N)cc1	1.1	-1.2	3.6	0.5	5.0	35.3*
COc1ccc(NC(=O)NNC(=O)CCc2ccc(O)c(O)c2)cc1OC	2.3	-1.5	-1.7	3.3	-1.7	5.5
O=[N+]([O-])c1cc(/C=N/n2c(-c3cccnc3)n[nH]c2=S)ccc1Cl	1.8	8.8	7.2	0.8	2.8	50.6*
Oc1c(C=NCc2ccncc2)sc2ccccc12	-5.4	-3.6	15.6*	-7.3	2.2	3.5
COc1cccc(CNc2ccccc2O)c1OCc1ccccc1F	-5.6	9.4	-20.5	-3.7	2.2	36.1*
COc1ccc(CCNC(=O)C(=O)NCC2OCCN2C(=O)c2ccc(Cl)cc2)cc1OC (stereo not drawn)	1.7	-1.7	-10.9	6.3	3.7	-2.3
Oc1ccc(/C=N/N2CCN(C3c4ccccc4-c4ccccc43)CC2)cc1O	-4.9	5.5	7.9	4.1	0.7	44.3*
Oc1ccc(N=C/C=C/c2cccc(Br)c2)cc1-c1nc2ccccc2s1	0.5	-0.5	0.4	6.2	2.7	35.2*
CN1CCN(c2ccc(NC(=O)c3ccc(-c4ccc(Br)cc4)o3)cc2)CC1	0.9	16.2	-6.3	-3.4	29.6*	12.5
COC(=O)c1ccc2c(=O)[nH]c(COC(=O)c3c(-c4ccccc4)noc3C)nc2c1	-2.6	-2.8	-7.0	-2.5	-11.6	3.7

Screening data from PubChem BioAssay.
